Source: PubChem
TDP1 cell noCPT: qHTS for Inhibitors of human tyrosyl-DNA phosphodiesterase 1 (TDP1): qHTS in cells in absence of CPT | DT40 Tdp1-/- hTDP1 cells, no CPT, ATP luminescence, 48 h | Potency, µM (doses to about 46.2 µM), without a hit: top-dose activity change, negative = growth inhibition, hits mostly inhibitors | 420,000 tested, 15% active | AID 686978, 2013; also: potency is read from the fitted curve at half-maximal effect; nearly all actives have a fitted effect of over 55% in size
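Compound effects on proliferation are scored in DT40 Tdp1-/-;hTDP1 cells in the absence of CPT. ATP levels (CellTiter-Glo luminescence) are recorded after a ≥48 hr, 37 °C incubation.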
HT1080NT lethal: kills 2HG-producing HT-1080-NT fibrosarcoma cells; 360,000 tested, 1.6% active; Potency, µM (series often up to 46.1 µM), for inactives: at the highest dose activity, negative = less viability, usual class: cytotoxic; HT-1080-NT fibrosarcoma viability, CellTiter-Glo ATP luminescence, 48 h;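 also: NT is the 2HG producing partner of a matched IDH1 knockdown line; potency is read from the fitted curve at half-maximal effect; 0% = DMSO-treated cells and -100% = media-only wells without cells; nearly all actives have a fitted effect of over 55% in size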
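HT-1080-NT fibrosarcoma cells (2HG-overproducing), 750 cells/well in RPMI with 5% FBS, dosed after 2 h and incubated 48 h at 37C. CellTiter-Glo luminescence normalized to DMSO and no-cell wells; concentration-response curves fitted and classed.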
IL1B secr inh: blocks inflammasome-driven IL-1 beta release; 360,000 tested, 4.7% active; activity change, % at 57.5 µM; AID 743279; THP-1 LPS/ATP IL-1B secretion, AlphaLISA, 16 h; active compounds read low; in the data active = activity change below about -50%; inconclusive = mostly about -30% to -49%
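THP-1 cells pretreated 1 hr with compounds (up to 57.5 uM final), then stimulated with LPS (250 ng/mL final) plus ATP (1.25 mM final); secreted IL-1B measured by AlphaLISA after 16 hr, decreased signal indicating inhibition.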
HT1080 IDH1KD tx: toxicity to HT-1080 IDH1 knockdown cells (counter line) | 360,000 tested, 2% active | Potency, µM (doses to about 46.1 µM), for the others: top-dose activity, negative = toxicity, most hits filed as cytotoxic | AID 686971 | HT-1080 IDH1 knockdown viability, ATP luminescence, 48 h;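 also: potency is read from the fitted curve at half-maximal effect; 0% = DMSO wells and -100% = cell-free medium wells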
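Viability of IDH1-knockdown HT-1080 fibrosarcoma cells was assessed by CellTiter-Glo after 48 h at 37 °C with titrated compound; concentration-effect curves were classified by fit quality and response size.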
TDP1 cell CPT: growth inhibition of DT40 Tdp1-/-;hTDP1 cells with camptothecin (screen for TDP1 inhibitors). chicken DT40 Tdp1-/-;hTDP1 cells + 20 nM CPT, ATP luminescence, 48 h. Potency, µM (titrated, usually from 46.2 µM), for the others: at the highest dose activity change, negative = growth inhibition, actives largely listed as inhibitors. 420,000 tested, 12% active. AID 686979; also: potency is read from the fitted curve at half-maximal effect; nearly all actives have a fitted effect of over 55% in size
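Cell growth measured by CellTiter-Glo luminescence after a minimum 48 h, 37 C compound exposure with 20 nM CPT in Tdp1-knockout DT40 cells stably expressing hTDP1, seeded 400/well; qHTS titration format.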
* hit, by the source's call; ? = inconclusive; nt = no result given; [ ] = dose if it differs, or a comment. Sampled rows, rich in hits. Any-hit rate of the full collection: about 19%. Unless noted, calls follow the shape of the dose curve; as a rule, active = well fitted curve in the direction sought with a large enough effect; inconclusive = small, poorly fitted or top-dose-only effect, or another doubt; inactive = no such curve, though single readings can be large; an effect the other way counts as inactive or inconclusive. Unless noted, % is scaled to controls: 0 for no effect and ±100 for the full control effect.

SMILES	TDP1 cell noCPT	HT1080NT lethal	IL1B secr inh	HT1080 IDH1KD tx	TDP1 cell CPT
Cc1nc2scc(C)n2c(=O)c1S(=O)(=O)Nc1cccc(O)c1	-30%	nt	nt	nt	-30%
Clc1ccc2c(ccc[n+]2CCc2ccccc2)c1	?	nt	nt	nt	-30%
CC1CCCN(C(=O)C2CCN(S(=O)(=O)c3cccc4cccnc34)CC2)C1 (stereo not drawn)	-27%	-2%	9	0%	?
CC1(C)Cc2nc3sc4c(OCc5ccccc5)ncnc4c3cc2CO1	18µM*	10%	55	3%	?
Cc1[nH]c2ccccc2c1/C=C/c1nc2ccccc2c(=O)n1-c1ccc([N+](=O)[O-])cc1	2.1µM*	-6%	0	2%	?
CC(C)(C)C(=O)Cn1c(=N)n(Cc2ccccc2)c2ccccc21	15µM*	?	-27	?	21µM*
N=c1ccn(Cc2cccc(Cl)c2)cc1	2.1µM*	-4%	?	-16%	2.6µM*
CCSC(N)=Nc1ccc(C(F)(F)F)cc1	?	22%	nt	18%	-6%
COc1ccc(-c2[nH]c3c(c2-c2c(-n4cccc4)n(C)c(=O)[nH]c2=O)c(=O)[nH]c(=O)n3C)cc1F	-16%	nt	nt	nt	5%
Cc1sc(NC(=O)c2ccco2)c(C(c2ccccc2)N2CCC(C)CC2)c1C (stereo not drawn)	6.5µM*	?	-22	?	10µM*
CCS(=O)(=O)N1CCC(C(=O)Oc2ccc(C(=O)OC)cc2)CC1	-12%	8%	17	-4%	-17%
Cc1ccc(-c2cc(-c3ccccc3[N+](=O)[O-])[nH]n2)c(O)c1	?	-14%	30	?	?
O=C(CSc1ccccc1)Nc1nnc(COc2ccc(Cl)cc2)s1	26µM*	-1%	-26	-10%	8.2µM*
Cc1noc(C)c1-c1ccc(C(=O)NCCc2ccccc2)c2occc12	?	-17%	4	6%	?
CCNc1nc(-c2ccc(OC(F)F)cc2)c(C)s1	-25%	11%	0	6%	?
COc1ccc(NC(=O)CN(C)C(=O)c2cccc(S(=O)(=O)N3CCN(Cc4ccccc4)CC3)c2)cc1	12µM*	?	-17	-24%	18µM*
COc1cc(-c2noc(C)c2/C=C/c2cccc([N+](=O)[O-])c2)cc(OC)c1OC	1.6µM*	2.3µM*	57	3.7µM*	1.3µM*
COc1ccc(-c2oc3ncn(CCN4CCOCC4)c(=N)c3c2-c2ccc(OC)cc2)cc1	13µM*	?	-53*	?	16µM*
CCOc1cc(NS(=O)(=O)c2ccc(OC)cc2)c(OCC)cc1NC(=O)c1ccco1	23µM*	?	-8	?	21µM*
O=S(=O)(c1cnc(Cl)c(Br)c1)N1CCc2ccccc21	?	21µM*	-103*	?	16µM*
CC(C)CNC(=O)c1cnn2c(C(F)(F)F)cc(C(F)(F)F)nc12	-3%	6%	3	-1%	-8%
CCOC(=O)C[C@H]1c2ccc(C(F)(F)F)cc2S(=O)(=O)N1C(C)C	?	0%	13	2%	?
Cc1cc(=O)oc(C)c1C(=O)OCC(=O)c1ccc(Cl)cc1	?	1%	-9	6%	?
Cc1ccccc1-c1nc2c(s1)CCc1onc(-c3ccc(Cl)cc3)c1-2	-9%	14%	6	6%	18%
